Shown are actives, neighbours in structure and some others; about 19% of the full set was active somewhere.
TDP1 block: inhibitors of human tyrosyl-DNA phosphodiesterase TDP1 | Q9NUW8 | recombinant TDP1, AlphaScreen DNA substrate cleavage | Potency, µM (highest dose often 130 µM), hits mostly inhibitors | actives 0.28% (n = 350,000) | AID 485290; further: nearly all actives have a fitted effect of over 40% in size
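Compounds were preincubated with Tdp1 (1 nM final) for 15 min at room temperature before substrate (15 nM final) started a 5 min reaction; beads (10 ug/ml final) were then added for 10 min before AlphaScreen detection.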
DT40 TDP1 CPT: DT40-hTDP1 cell growth loss with CPT | Potency, µM (series often up to 46.2 µM), hits mostly inhibitors | chicken DT40 Tdp1-/-;hTDP1 cells + 20 nM CPT, ATP luminescence, 48 h | actives 12% (n = 420,000) | AID 686979; further: nearly all actives have a fitted effect of over 55% in size
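Chicken DT40 Tdp1-/- cells complemented with human TDP1, 400 cells/well, exposed to compounds plus 20 nM camptothecin for at least 48 h at 37 C; viability read as ATP content by CellTiter-Glo luminescence.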
VP16 counter: counter-screen for ROR gamma inhibitors: Gal4-VP16 reporter | Potency, µM (top dose mostly 53.6 µM), usual class: inhibitors | Drosophila S2 Gal4-VP16 UAS-luciferase, luminescence, 20 h | actives 3.5% (n = 310,000);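 further: Gal4-VP16 expression switched on by copper sulfate through the metallothionein promoter; nearly all actives have a fitted effect of over 50% in size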
RORgamma inh: blocks mouse ROR gamma transcriptional activity. P51450. Drosophila S2 Gal4-RORgamma UAS-luciferase reporter, 20 h. Potency, µM (series often up to 53.6 µM), most hits filed as inhibitors. actives 5.4% (n = 310,000). AID 2551; further: nearly all actives have a fitted effect of over 60% in size
Target sequence (P51450 whole entry, looked up, the tested form may be a part): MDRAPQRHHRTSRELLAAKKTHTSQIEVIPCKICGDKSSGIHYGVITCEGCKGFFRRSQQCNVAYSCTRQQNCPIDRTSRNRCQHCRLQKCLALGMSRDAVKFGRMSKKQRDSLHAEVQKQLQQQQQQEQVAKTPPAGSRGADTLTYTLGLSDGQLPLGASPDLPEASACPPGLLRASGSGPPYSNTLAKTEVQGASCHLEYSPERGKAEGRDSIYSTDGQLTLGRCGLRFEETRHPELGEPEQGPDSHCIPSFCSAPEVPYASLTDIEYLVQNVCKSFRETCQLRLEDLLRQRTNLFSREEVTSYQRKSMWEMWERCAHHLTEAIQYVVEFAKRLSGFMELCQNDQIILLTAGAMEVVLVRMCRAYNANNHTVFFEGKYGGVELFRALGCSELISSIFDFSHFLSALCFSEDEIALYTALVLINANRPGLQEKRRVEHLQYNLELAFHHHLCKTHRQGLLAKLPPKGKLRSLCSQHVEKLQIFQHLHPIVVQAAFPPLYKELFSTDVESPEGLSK
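Read-out: Photinus luciferase luminescence; inhibitors lower reporter signal. Insect Schneider cells with Gal4-ROR gamma fusion under metallothionein promoter, UAS reporter; 700 uM final copper sulfate induction, 20 hr, ambient temperature.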
TDP1 cell noCPT: qHTS for Inhibitors of human tyrosyl-DNA phosphodiesterase 1 (TDP1): qHTS in cells in absence of CPT | Potency, µM (highest dose often 46.2 µM), hits mostly inhibitors | actives 15% (n = 420,000) | DT40 Tdp1-/- hTDP1 cells, no CPT, ATP luminescence, 48 h; further: nearly all actives have a fitted effect of over 55% in size
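Growth kinetics read by CellTiter-Glo luminescence after ≥48 hr at 37 °C. Cells: DT40 Tdp1-/- stably carrying human TDP1, 400 per well, compound exposure in the absence of CPT (DMSO vehicle).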
Of the large screens only hits and unclear results are named; the others gave an inactive call. The call rests on the fitted dose curve; in most records, active means well fitted curve in the direction sought with a large enough effect; inconclusive means small, poorly fitted or top-dose-only effect, or another doubt; inactive means no such curve, though single readings can be large; an effect the other way counts as inactive or inconclusive.

O=C1c2ccccc2NC(c2cccc([N+](=O)[O-])c2)N1O (stereo unspecified)	DT40 TDP1 CPT 21µM, RORgamma inh inconclusive, TDP1 cell noCPT inconclusive (no result: TDP1 block)
Cc1ccc(CNCCCSc2nc(C)cc(C)n2)cc1	DT40 TDP1 CPT inconclusive, VP16 counter 2µM, RORgamma inh inconclusive, TDP1 cell noCPT inconclusive
Cc1c([N+](=O)[O-])cc(C(=O)Nc2ccc(NC(=O)c3ccco3)cc2)cc1[N+](=O)[O-]	none
NC(=O)CC(NC(=O)c1ccccc1)c1ccc(N2CCN(c3ccccc3)CC2)c([N+](=O)[O-])c1 (stereo unspecified)	DT40 TDP1 CPT 20.6µM, VP16 counter inconclusive, RORgamma inh inconclusive, TDP1 cell noCPT 13µM (no result: TDP1 block)
COc1ccc(C2C(C(=O)Nc3cccnc3)=C(C)Nc3nc(-c4ccco4)nn32)cc1 (stereo unspecified)	none
Cc1csc(NC(=O)Cc2coc3cc(C)c(C(C)C)cc23)n1	DT40 TDP1 CPT 13µM, TDP1 cell noCPT 16.4µM
CC1CCN(CCCNC(=O)c2cc3c(=O)n(C)c4ccccc4c3n2C)CC1	DT40 TDP1 CPT 23.1µM, TDP1 cell noCPT 32.6µM
NCC(c1ccccc1Cl)c1c[nH]c2ccccc12 (stereo unspecified)	DT40 TDP1 CPT 5.17µM, TDP1 cell noCPT 13µM
C[C@@H]1CN([C@@H](C)CO)C(=O)CCCn2cc(nn2)CO[C@H]1CN(C)S(=O)(=O)c1ccc(-c2ccccc2)cc1	DT40 TDP1 CPT 9.2µM, TDP1 cell noCPT 6.5µM (no result: TDP1 block, VP16 counter, RORgamma inh)
COc1ccccc1N(C(=O)c1snc(C(N)=O)c1N)C(C(=O)NCc1ccccc1)c1ccc(C)o1 (stereo unspecified)	DT40 TDP1 CPT inconclusive, TDP1 cell noCPT inconclusive
Cc1cccc(NC(=O)c2cc(S(=O)(=O)N3CCc4ccccc43)cn2C)c1	none (no result: TDP1 block)
COc1ccc2[nH]c3c(N4CCC(O)(c5cccc(C(F)(F)F)c5)CC4)ncnc3c2c1	DT40 TDP1 CPT 21µM, VP16 counter inconclusive, TDP1 cell noCPT 21µM
Cn1cc(C(C[N+](=O)[O-])c2ccccc2)c2ccccc21 (stereo unspecified)	DT40 TDP1 CPT inconclusive, RORgamma inh inconclusive, TDP1 cell noCPT inconclusive (no result: TDP1 block)
COc1cccc(-c2nnc3sc(-c4ccc(Cl)cc4)nn23)c1	none (no result: DT40 TDP1 CPT, TDP1 cell noCPT)
COc1ccc(Nc2ncnc3sc(C)cc23)c(OC)c1	TDP1 cell noCPT inconclusive
Cc1ccc(S(=O)(=O)N/N=C2/CC(c3ccccc3)Oc3ccccc32)cc1 (stereo unspecified)	DT40 TDP1 CPT inconclusive, RORgamma inh inconclusive
COc1ccc(N2CCN(CC(=O)Nc3nnc(-c4ccccc4)s3)CC2)cc1	VP16 counter inconclusive, RORgamma inh 10µM
Cc1ccc(CN2C(=O)C(O)(CC(=O)c3ccc(C)cc3)c3ccccc32)cc1 (stereo unspecified)	DT40 TDP1 CPT 5.8µM, TDP1 cell noCPT 2.6µM (no result: TDP1 block, VP16 counter, RORgamma inh)
C=C1N(CCCCCC(=O)O)C(=O)OC12CCCCC2	none
O=C(CNc1ccccc1)N/N=C/c1cn(-c2ccccc2)nc1-c1ccccc1	VP16 counter 1µM
O=C(CCCOc1ccc(Cl)cc1)Nc1nncs1	none
S=C(NCCC1=CCCCC1)Nc1ccc(Cl)cc1	DT40 TDP1 CPT 23µM, VP16 counter inconclusive, RORgamma inh 3.5µM, TDP1 cell noCPT 21µM
COc1ccc(CCN(C(=O)/C=C/C(=O)O)C2CC(=O)N(c3ccccc3)C2=O)cc1 (stereo unspecified)	none
COc1cccc(-c2c(-c3cc(OC)cc(OC)c3)n(C)c3ccc(-c4ccc5cc[nH]c5c4)cc23)c1	DT40 TDP1 CPT 18.4µM, TDP1 cell noCPT inconclusive (no result: VP16 counter, RORgamma inh)
Cc1ccc(CNC(=O)Cn2cnc(C(=O)Nc3ccc(C)c(C)c3)n2)o1	none (no result: VP16 counter, RORgamma inh)
CCC(C)(C)n1nnnc1CN1CCN(c2nc3cc(OC)ccc3cc2C#N)CC1	DT40 TDP1 CPT inconclusive, TDP1 cell noCPT 23µM
COc1ccc(C(=O)C(CN2CCCC2)c2ccccc2)cc1 (stereo unspecified)	DT40 TDP1 CPT 4µM, VP16 counter inconclusive, RORgamma inh inconclusive, TDP1 cell noCPT 3.2µM
Nc1c(C(=O)NCCc2ccccc2)sc2nc(N3CCOCC3)c3c(c12)CCCC3	DT40 TDP1 CPT 16µM, RORgamma inh inconclusive, TDP1 cell noCPT 23µM
CC1CN(S(=O)(=O)c2cccc(C(=O)Nc3ccccc3N3CCCC3)c2)CC(C)O1 (stereo unspecified)	DT40 TDP1 CPT inconclusive, TDP1 cell noCPT 12µM (no result: VP16 counter, RORgamma inh)
COc1ccc2cc(C#N)c(N3CCOCC3)nc2c1	DT40 TDP1 CPT inconclusive, TDP1 cell noCPT inconclusive
Cc1cc(=O)oc2cc(OCC(=O)NCCc3c[nH]c4ccc(F)cc34)ccc12	none
COCCn1c(COc2ccc(C)cc2)nc2ccccc21	DT40 TDP1 CPT inconclusive, RORgamma inh 11.2µM, TDP1 cell noCPT inconclusive

High-throughput results deposited in PubChem BioAssay by National Center for Advancing Translational Sciences (NCATS).
